Structures are written as SMILES. About 3,300 (0.89%) of roughly 370,000 compounds were called active.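 The calls were made as follows: active = activation above the mean of all tested compounds plus 3 SD, computed per campaign excluding outliers beyond control limits (cut at about 13% in these data); inactive = the rest.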 Shown is part of a subset that was picked to be rich in actives.

The source of these data is PubChem BioAssay AID652039 (The Scripps Research Institute Molecular Screening Center, 2013).

The target in this experiment is Kallikrein-7 (Homo sapiens) (UniProt P49862). Briefly: activation of human kallikrein-7 proenzyme – biochemical, fluorescence intensity, primary screen (AID 652039). To be noted: purified proKLK7, EDANS-DABCYL substrate fluorescence; at 7 µM; hits give high values; 100% is mature enzyme control, 0% vehicle.
Kallikrein-7 (Homo sapiens), sequence (P49862 whole entry, looked up): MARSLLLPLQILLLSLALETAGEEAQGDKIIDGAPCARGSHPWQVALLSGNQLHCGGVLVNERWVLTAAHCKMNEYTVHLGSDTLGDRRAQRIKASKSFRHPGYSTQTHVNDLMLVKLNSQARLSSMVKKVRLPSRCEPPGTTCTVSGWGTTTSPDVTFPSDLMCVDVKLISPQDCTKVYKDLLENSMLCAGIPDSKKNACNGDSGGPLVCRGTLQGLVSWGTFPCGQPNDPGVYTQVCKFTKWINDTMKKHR
In the case of `COc1cccc(N2CCN(CC(=O)N(C)Cc3ccc(F)cc3)CC2)c1`, the activation is 0.13% (inactive). Turning to `Cc1ccc(NC(=O)c2cc(C)nn2-c2ccccc2)c(C)c1`, the activation is 0.15% (inactive). In the case of `Cc1nc(N=C(N)N)nc2c(C)cccc12` it was -0.57% (inactive).

`COC(=O)C[C@@H]1CC[C@@H]2[C@H](COc3ccc(NC(=O)c4cccc(F)c4)cc3C(=O)N2C)O1`: the activation was -0.18% (inactive). In the case of `CCc1nn(CC(=O)N2CCN(CC)CC2)c(=O)c2cccn12` it was -0.55% (inactive); in that of `Nc1nc2ncccn2c1-c1ccccc1`, 5.34% (inactive); in that of `CN(C(=O)COc1ccccc1)c1nnc(-c2ccncc2)s1`, 15.3% (active). With `Cc1cc(N2CCN(C)CC2)nc2ccc(NC(=S)N3CCOCC3)cc12` the figure was 7.61% (inactive).

On to `O=C(O)c1cccnc1Sc1ncnc2sc3c(c12)CCC3`, for which the activation is 12.7% (active). With `CN(C)Cc1cn(-c2ccc(-c3noc4c3C(=O)N(CC(=O)N3CCOCC3)CC4)cc2)nn1` the figure was -0.76% (inactive). With `Clc1ccc2nc(-c3ccccc3)nc(C(Cl)Cl)c2c1` the figure was -0.5% (inactive); with `C=CCn1c(SCC(N)=O)nnc1-c1ccccc1OC`, -0.28% (inactive). In the case of `O=C(Nc1nncs1)c1ccccc1NS(=O)(=O)c1cccs1` it was 16.3% (active). In the case of `Cc1ccc(OCc2nnc(NC(=O)OCC(C)C)s2)cc1`, the activation is -0.08% (inactive).

Regarding `COc1cc2c(cc1OC)C(C(C)C)=NC(C)(C)C2`, the activation was 85.2% (active). In the case of `Cc1cc(=O)oc2c(C)c(OCC(=O)NCCN3CCOCC3)ccc12` it was -0.44% (inactive); in that of `Cc1cccc(OCCNC(=O)CSc2ccc(C(F)(F)F)cc2[N+](=O)[O-])c1`, 0.55% (inactive). `COc1ccc(CCNC(=O)C(=O)Nc2ccc3nc4n(c(=O)c3c2)CCCCC4)cc1OC`: the activation was 0.82% (inactive). With `N#CCC[C@H]1CC[C@]2(CCCN(Cc3ccc(Cl)cc3)C2)O1` the figure was 0.36% (inactive). In the case of `COc1ccc(-c2cc(C(F)(F)F)nc(S(C)(=O)=O)n2)cc1OC` it was 15.4% (active); in that of `COc1ccc(C#CCNCc2ccc(OC)cc2OC)cc1`, 0.52% (inactive); in that of `CCOC(=O)c1c(NC(=O)NC(C)(C)C)sc2c1CCN(C)C2`, 0.12% (inactive). On to `O=S1(=O)c2c(cccc2N2CC[C@H](O)C2)O[C@@H]2CCN1C2`, for which the activation is -0.53% (inactive). For the compound `CC(C)(C)C(=O)Nc1cccc(-c2ccc[nH]2)n1`, the activation is 0.15% (inactive). With `COC(=O)[C@]12C[C@H](CC(=O)NCCCN3CCCC3=O)C(=O)N(CCc3ccc(OC)c(OC)c3)C1=C[C@H](COCc1ccccc1)O[C@@H]2C` the figure was -0.02% (inactive); with `CCC(c1ccc(NC(=O)OC(C)(C)C)cc1)c1cc(OC)cc(OC)c1` (centres undefined), 1.16% (inactive); with `CC(C)CNC(=O)OCc1cn(Cc2ccc(F)cc2)nn1`, -0.65% (inactive).

For `O=C(COc1ccc2c3c(c(=O)oc2c1)CCCC3)NCC(O)c1ccccc1` (centres undefined), the activation was -0.24% (inactive). On to `COc1cccc(CNC(=O)C2CCCN(c3nc4ccccc4o3)C2)c1OC` (centres undefined), for which the activation was 0.61% (inactive).

`C#CCNC(=O)C[C@H]1C[C@@]2(C(=O)OC)C(=C[C@H](C(C)C)O[C@@H]2C2CC2)N(Cc2ccco2)C1=O`: the activation was 0.24% (inactive).

With `COC(=O)C1=C(C)N(C)C(=S)NC1c1cc(OC)ccc1OC` (centres undefined), the activation was 0.24% (inactive).

Consider `Cc1nc2ccccn2c(=O)c1NC(=O)c1cccs1`, for which the activation was 0.03% (inactive).

With `Cc1ccc(-c2nc(C3CCCN(S(=O)(=O)c4ccc(Br)s4)C3)no2)cc1` (centres undefined), the activation was 0.38% (inactive). On to `Cn1c(=O)c2cc(NC(=O)NCCc3cccs3)ccc2n1Cc1cccc(C(F)(F)F)c1`, for which the activation is -1.5% (inactive). With `COC(=O)[C@]12C[C@H](CC(=O)NCCc3ccccc3OC)C(=O)N(Cc3ccco3)C1=C[C@H](C(C)C)O[C@@H]2C1CC1` the figure was 0.66% (inactive); with `Cc1oc2nc(SCC(=O)Nc3ccc(S(N)(=O)=O)cc3)nc(NC(=O)c3ccccc3)c2c1C`, 16.3% (active).

In the case of `C[C@H](C(=O)N(C)c1ccccc1)[C@@H](O)c1ccc(Cl)cc1`, the activation was 0.11% (inactive). `Cc1nn(-c2ccccc2)c(C)c1NC(=O)COC(=O)c1cc(Cl)ccc1O`: the activation was 24.7% (active). With `O=C1Nc2ccccc2OC1CC(=O)N1CCCCCCC1` (centres undefined) the figure was 0.05% (inactive); with `CC1CCCN(c2cccc3c2S(=O)(=O)N(Cc2ccc(F)cc2)[C@@H](C)[C@H](c2ccccc2)O3)C1` (some centres undefined), -0.65% (inactive); with `Clc1ccc(-n2c(COc3ccccc3)nnc2SCc2nc3ccccc3[nH]2)cc1`, 0.33% (inactive). In the case of `CC[C@@H](C)[C@H](NC(=O)CCc1c(C)c2cc3c4c(oc3c(C)c2oc1=O)CCCC4)C(=O)O`, the activation was -2.12% (inactive). `COC(=O)c1cc(S(=O)(=O)N2CCN(C(=O)C3CCCO3)CC2)cn1C` (centres undefined): the activation is -0.37% (inactive). With `COc1ccc(N2CCN(C(=O)CSc3nnc4ncccn34)CC2)cc1`, the activation is 0.11% (inactive). In the case of `Cc1cc(=O)oc2c3c(cc(OCC(=O)NCc4ccccn4)c12)OC(C)(C)CC3` it was 12.5% (inactive). With `CN1CCCc2nc(-c3ccccc3)ccc21` the figure was 7.88% (inactive). With `Cc1cc(C)c2nc3nc(C)cc(C)c3c(N)c2c1`, the activation was 52.6% (active).

Turning to `O=C(CSc1nnc(COc2ccccc2)n1Cc1ccco1)c1ccc2ccccc2c1`, the activation is 0.09% (inactive). In the case of `CCN1CCc2c(C#N)c(NCc3ccccc3)nc(NCCO)c2C1`, the activation was 14.3% (active). With `Cc1ccc(NC(=O)Cc2cccc(F)c2)c(S(=O)(=O)N2CCOCC2)c1` the figure was -0.14% (inactive). Regarding `CC(CN1CCOCC1)OC(=O)c1ccc(C(C)(C)C)cc1` (centres undefined), the activation is 0.72% (inactive). As for `CCc1cc(=O)oc2cc(C)cc(OCC(=O)N3CCC[C@@H]3C(=O)O)c12`, the activation is 2.84% (inactive). Turning to `CCCn1c(=NC(C)=O)c(C(=O)OCC)cc2c(=O)n3ccccc3nc21`, the activation was 24.2% (active).

Turning to `CC(C)(C)C(=O)Nc1ccc(-c2cn3cccnc3n2)cc1`, the activation is 65.9% (active). With `C=CCN1CN(S(=O)(=O)c2ccc(OC)cc2)c2nc3ccccc3nc21` the figure was 2.35% (inactive). In the case of `COC(=O)C1CN(CC(C)C)CCS(=O)(=O)N1Cc1ccc(C)cc1` (centres undefined) it was -0.1% (inactive).

In the case of `CCOC(=O)N1CCN(C(=O)C[C@H]2C[C@@]3(C(=O)OC)C(=C[C@H](C(C)(C)C)O[C@@H]3C)N(Cc3ccc(Cl)cc3Cl)C2=O)CC1`, the activation was 0.88% (inactive). For the compound `CCOc1ccc(-n2c(SCC(=O)Nc3cc(C)c(NC(=O)c4ccccc4)cc3OC)nnc2-c2cccc(Cl)c2)cc1`, the activation was 4.85% (inactive).

Regarding `COC(=O)c1cc(N2CCNCC2)nc2ccccc12`, the activation is 78.9% (active). In the case of `Cc1cc2nc3c(=O)[nH]c(=O)nc-3n(C[C@H](O)[C@H](O)[C@H](O)CO)c2cc1C` it was -49.4% (inactive); in that of `CCOC(=O)[C@@]12CCC3=C1N(CCC3)C(=O)[C@H](CC(=O)N1CCN(C(=O)c3ccco3)CC1)C2`, 0.06% (inactive). Turning to `CC(C)(C)OC(=O)NCc1cc(F)ccc1/C=C/S(=O)(=O)NCCc1ccccc1`, the activation is 0.29% (inactive).

`CC(=O)Nc1nc2ncccn2c1-c1ccc(C(F)(F)F)cc1`: the activation was 17.7% (active). With `Cc1ccc(-n2c(SCC(=O)Nc3cccc4ccccc34)nnc2-c2ccccn2)cc1` the figure was -0.1% (inactive). With `COc1ccc(S[C@]2(C(=O)N(C)C)CC(=O)N(c3ccc(OC)cc3)[C@@H]2c2ccc(OC)cc2)cc1` the figure was 0.22% (inactive). On to `O=c1[nH]c(CN2CCOCC2)nc2scc(-c3ccccc3)c12`, for which the activation was -0.59% (inactive). As to `CCOC(=O)NN1C(=O)c2ccccc2NC1c1cccc(O)c1` (centres undefined), the activation was 26.7% (active). In the case of `O=C(CCCCCN1C(=O)C2C3C=CC(C3)C2C1=O)Nc1ccccn1` (centres undefined) it was 0.09% (inactive); in that of `CCOC(=O)c1csc(NC(=O)C2CCCN(S(=O)(=O)c3ccc(Cl)s3)C2)n1` (centres undefined), 0.6% (inactive). In the case of `N#Cc1ccc(OC[C@@H](O)CN2CCC(C(O)(c3ccccc3)c3ccccc3)CC2)c(F)c1` it was 0.5% (inactive). With `Cc1cc(S(=O)(=O)c2cc3ccc(O)c(C)c3oc2=O)ccc1F` the figure was 22.6% (active); with `C=C(C)C#CC(Cc1ccccc1)NCC1CC1` (centres undefined), 0.49% (inactive).

In the case of `COc1cccc2cc(C(=O)N3CCN(C(=O)c4ccccc4)CC3)c(=O)oc12`, the activation was -0.14% (inactive). With `Cc1ccc(CSc2nnc(SCC(=O)NN=Cc3cc(Br)ccc3F)s2)cc1` the figure was -0.39% (inactive); with `COc1ccc2oc(=O)c(C(=O)N3CCCC3)cc2c1`, 21.5% (active). Turning to `C=CCN1C(=O)[C@H](CC(=O)NCCCN2CCCC2=O)[C@@]2(C(=O)OCC)CCCC=C12`, the activation is -0.44% (inactive). For `COc1cc(/C=N/N=C(\N)c2nonc2N)cc(OC)c1OC`, the activation is 0.13% (inactive). Turning to `CC(=O)Nc1ccc(-c2cn3cccnc3n2)cc1`, the activation is 64.7% (active). For the compound `C/C(=C\c1ccccc1)C1NC(=O)c2c(sc3c2CCCC3)N1` (centres undefined), the activation is 12.6% (active).

In the case of `COc1cccc2cc(S(=O)(=O)c3ccc(C)cc3)/c(=N/NS(=O)(=O)c3ccc(C)cc3)oc12`, the activation is 0.14% (inactive). With `CC(C)=NN1C(=O)c2ccccc2NC1(C)C` the figure was 13% (active).

For the compound `COc1ccc(S(=O)(=O)n2cnc3ccccc32)c(C)c1`, the activation was -0.43% (inactive). In the case of `Cc1ccccc1NC(=O)Cn1nnc(-c2ccccc2F)n1` it was -0.28% (inactive).

Consider `O=C(CSc1nnc(-c2ccccn2)n1-c1ccccc1)Nc1ccc2cn[nH]c2c1`, for which the activation is 0.28% (inactive). As to `CCOC(OCC)c1ccc(/C=C\c2nccc(N)n2)cc1`, the activation was 47.7% (active).

As to `CCCc1cc(=O)oc2c(C)c(OCC(=O)N3CCC(C(=O)O)CC3)ccc12`, the activation is 0.06% (inactive). In the case of `C=CCN1C(=O)[C@@H](CC(=O)NCC2CCCCC2)[C@]2(C(=O)OC)CCCCC=C12` it was 0.16% (inactive). `COc1ccc(CSc2nnc(-c3cccc(C)c3)n2C)cc1`: the activation was -0.66% (inactive). With `CC(NCc1ccco1)C(=O)N1CCCCC1` (centres undefined) the figure was 0.56% (inactive); with `COc1ccc(N2CCN(CCNS(=O)(=O)c3ccc(Cl)s3)CC2)cc1`, -0.36% (inactive).

For the compound `Nc1c(-c2ccc(F)cc2)cnc2ncnn12`, the activation is 0.09% (inactive).

On to `Cc1ccc(Cn2cc(CN3[C@@H](CC(C)C)COc4ccc(Cl)cc4S3(=O)=O)nn2)cc1`, for which the activation was 0.91% (inactive). Take `COC(=O)[C@@]12CCCCC3=C1N(CCC3)C(=O)[C@H]2CC(=O)NCc1cccc2ccccc12`: the activation was 0.65% (inactive). `CCOC(=O)[C@]12CCCCC/C=C\1N(Cc1ccc(OC)cc1)C(=O)[C@H]2CC(=O)NCCCN1CCCC1=O`: the activation is -0.22% (inactive).
